High-throughput results from PubChem BioAssay.
Rab9 prom act: activates the Rab9 promoter; 2.8% of 320,000 active; Huh7 Rab9 promoter-luciferase reporter, luminescence, 24 h; Potency, µM (series often up to 9.22 µM), actives largely listed as activators; note: nearly all actives have a fitted effect of over 60% in size
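Quantitative HTS format; Huh7 Rab9-luciferase reporter cells (1500/well) receive compound 2 h post-plating, incubate 24 h at 37 °C, then get luciferase reagent for 10 min before luminescence reading.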
KinaseGlo FLuc: counter-screen: inhibitors of Kinase-Glo firefly luciferase; Kinase-Glo luciferase, ATP luminescence, 8 min; 0.28% of 200,000 active; Q27757; Potency, µM (highest dose often 38.3 µM), usual class: inhibitors; note: nearly all actives have a fitted effect of over 60% in size
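Light output from Kinase-Glo luciferase with luciferin and 10 uM ATP in 50 mM imidazole pH 7.2, KCl, MgCl2, Tween 20, BSA; compound pin-delivered, 8-min ambient incubation, then luminescence read.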
SMN2 splice up: increases expression of the SMN2 splice variant. HEK293 SMN2-luciferase splicing reporter, luminescence, 30-36 h. Potency, µM (highest dose often 46.1 µM), usual class: activators. 2.8% of 210,000 active; note: nearly all actives have a fitted effect of over 55% in size
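HEK293 cells carry an SMN2 […]–luciferase reporter in which exon 7 inclusion puts luciferase in frame. Cells were plated 10-12 h before compound addition, then incubated 30-36 h at 37C. ONE-Glo luminescence was read; sodium butyrate at 4.5 mM final served as control.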
FLuc modulator: inhibits or activates purified firefly luciferase, miR-21 counter-screen | P08659 | purified FLuc, Km substrates, luminescence inhibition | Potency, µM (titrated, usually from 57.5 µM), usual class: inhibitors | 6.9% of 360,000 active | AID 588342; note: nearly all actives have a fitted effect of over 55% in size
Target sequence (P08659 whole entry, looked up): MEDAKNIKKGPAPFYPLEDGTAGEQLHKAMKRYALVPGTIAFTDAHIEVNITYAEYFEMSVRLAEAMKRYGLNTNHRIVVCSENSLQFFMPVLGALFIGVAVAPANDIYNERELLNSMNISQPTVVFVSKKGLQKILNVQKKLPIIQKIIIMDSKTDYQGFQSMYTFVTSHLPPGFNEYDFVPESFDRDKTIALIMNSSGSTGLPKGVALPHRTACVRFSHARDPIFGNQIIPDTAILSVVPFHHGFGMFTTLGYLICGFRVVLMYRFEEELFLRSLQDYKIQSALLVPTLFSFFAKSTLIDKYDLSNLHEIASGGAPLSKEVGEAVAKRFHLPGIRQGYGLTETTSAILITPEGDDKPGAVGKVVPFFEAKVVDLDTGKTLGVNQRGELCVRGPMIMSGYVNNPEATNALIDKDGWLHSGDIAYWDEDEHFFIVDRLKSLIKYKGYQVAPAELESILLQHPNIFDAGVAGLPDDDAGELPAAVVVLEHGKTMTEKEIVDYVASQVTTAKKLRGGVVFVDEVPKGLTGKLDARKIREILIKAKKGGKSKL
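Biochemical qHTS of compounds, final roughly 60 µM downward over six points, against 10 nM purified firefly luciferase using Km concentrations of substrates (10 uM D-luciferin, 10 uM ATP) in Tris acetate pH 7.5 buffer; luminescence output.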
ELG1 genotoxic: induces genotoxicity in HEK293T cells with luciferase-tagged ELG1 | Potency, µM (highest dose often 46 µM), usual class: activators | AID 504466 | 1.3% of 330,000 active | HEK293T ELG1-luciferase reporter, luminescence, 16 h; note: nearly all actives have a fitted effect of over 60% in size
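After overnight (16 hr) compound treatment at 37 °C, ELG1-luciferase HEK293T cells were lysed with ONE-Glo; luminescence quantified 30 min later at room temperature.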
NPC1 promoter act: NPC1 promoter activation; Huh7 NPC1 promoter luciferase reporter, 24 h; Potency, µM (titrated, usually from 9.22 µM), actives largely listed as activators; 2.4% of 320,000 active; AID 485313; note: nearly all actives have a fitted effect of over 60% in size
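Stable NPC1-promoter luciferase Huh7 line; cpd (DMSO) 24 h, 37 °C, 5% CO2; Amplite luciferase reagent 10 min RT; luminescence readout. qHTS format.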
Large screens that a line does not name were inactive. An excerpt weighted towards active compounds, which were near 7.3% of everything screened. Calls come from the whole dose curve; as a rule, active = well fitted curve in the direction sought with a large enough effect; inconclusive = small, poorly fitted or top-dose-only effect, or another doubt; inactive = no such curve, though single readings can be large; an effect the other way counts as inactive or inconclusive.

O=C(Nc1cccc([N+](=O)[O-])c1)c1ccc2nsnc2c1	none (no result: KinaseGlo FLuc, SMN2 splice up)
CN(C)S(=O)(=O)c1ccc(Cl)c(C(=O)Nc2nc3ccccc3[nH]2)c1	FLuc modulator inconclusive
CC(C)(C)NC(=O)c1ccc(C(=O)NC(C)(C)C)cc1	none (no result: KinaseGlo FLuc, SMN2 splice up)
c1ccc(OCc2nc(-c3ccccc3)no2)cc1	Rab9 prom act inconclusive, SMN2 splice up inconclusive, FLuc modulator 27µM, ELG1 genotoxic 15µM, NPC1 promoter act inconclusive
CSc1ccc(/C=C/C(=O)NC(=O)c2ccccc2O)cc1	Rab9 prom act 2.5µM, SMN2 splice up 25µM, FLuc modulator 0.6µM, ELG1 genotoxic 9.2µM, NPC1 promoter act inconclusive
O=C(Nc1ccncc1)c1ccc(F)cc1	none
Cc1ccc2c(c1)c1nc3ccccc3nc1n2C	FLuc modulator 6.75µM, ELG1 genotoxic inconclusive (no result: KinaseGlo FLuc, SMN2 splice up)
COc1ccc(OC)c(CNC(=O)c2ccc(-c3nc(CSc4ccccc4)c(C)o3)cc2)c1	none (no result: Rab9 prom act, KinaseGlo FLuc, SMN2 splice up, ELG1 genotoxic, NPC1 promoter act)
Cc1ccc(S(=O)(=O)NCc2ccccc2)cc1C(=O)NC1CCC(C)CC1 (stereo not drawn)	Rab9 prom act 1.26µM, FLuc modulator inconclusive, ELG1 genotoxic inconclusive, NPC1 promoter act inconclusive (no result: KinaseGlo FLuc, SMN2 splice up)
Cc1nnc(SCC(=O)Nc2ccc3c(c2)OCCO3)s1	FLuc modulator inconclusive
Cc1cccc(N=Nc2c(C)nn(-c3ccccc3)c2N)c1C	Rab9 prom act inconclusive, SMN2 splice up inconclusive, FLuc modulator 13.5µM, ELG1 genotoxic inconclusive
O=C(/C=C/c1cccc2ccccc12)c1ccncc1	FLuc modulator 9.5µM
O=C(N/N=C/c1cccc(Oc2ccccc2)c1)c1cccc(Br)c1	FLuc modulator inconclusive
COc1ccc(OC)c(C2C(C(=O)Nc3ccc(C)cc3)=C(C)Nc3nnnn32)c1 (stereo not drawn)	none (no result: Rab9 prom act, KinaseGlo FLuc, SMN2 splice up, ELG1 genotoxic, NPC1 promoter act)
Cc1ccc(Nc2nc3nonc3[nH]c2=O)cc1	Rab9 prom act inconclusive, FLuc modulator 15µM, ELG1 genotoxic inconclusive
COc1cccc(C(=O)Nc2nnc(SCC(=O)Nc3ccc(NC(C)=O)cc3)s2)c1	Rab9 prom act 3.55µM, FLuc modulator 0.477µM, ELG1 genotoxic inconclusive, NPC1 promoter act 2.82µM (no result: KinaseGlo FLuc, SMN2 splice up)
Cc1ccc(-c2cc(C(=O)N3CCN(C4CCS(=O)(=O)C4)CC3)c3ccccc3n2)cc1 (stereo not drawn)	none (no result: KinaseGlo FLuc, SMN2 splice up, FLuc modulator)
COc1ccc(N2CCN(C(=O)c3cnn(-c4ccc(F)cc4)c3-n3cccc3)CC2)cc1	none (no result: Rab9 prom act, KinaseGlo FLuc, SMN2 splice up, ELG1 genotoxic, NPC1 promoter act)
CCN(CC)c1ccc(N=Cc2ccccc2[N+](=O)[O-])cc1	FLuc modulator 3.79µM
COC(=O)C1=C(C)NC(=O)/C1=C\c1cc(C)n(-c2ccccc2C)c1C	FLuc modulator 17µM
O=C(Nc1nc2ccccc2n1CCOc1ccccc1Cl)c1ccccc1	FLuc modulator 4.8µM (no result: Rab9 prom act, KinaseGlo FLuc, ELG1 genotoxic, NPC1 promoter act)
O=C(Nc1ccc2c(c1)OCCO2)NC12CC3CC(CC(C3)C1)C2	Rab9 prom act 1.3µM, SMN2 splice up 22µM, FLuc modulator 6µM, ELG1 genotoxic inconclusive, NPC1 promoter act 2.5µM
COc1ccc(-c2csc(NC3=NCCCCC3)n2)cc1	Rab9 prom act inconclusive, FLuc modulator 12µM, NPC1 promoter act inconclusive
Cc1cn2c(=O)c(S(=O)(=O)Nc3ccc(OC(F)(F)F)cc3)c(C)nc2s1	none (no result: Rab9 prom act, KinaseGlo FLuc, SMN2 splice up, ELG1 genotoxic, NPC1 promoter act)
CCOc1ccc2ncc3c(-c4ccccc4)nn(CC(=O)Nc4cccc(F)c4)c3c2c1	none (no result: Rab9 prom act, KinaseGlo FLuc, SMN2 splice up, ELG1 genotoxic, NPC1 promoter act)
c1ccc(-c2csc(NNC3=NCCCCC3)n2)cc1	FLuc modulator 15µM, ELG1 genotoxic inconclusive
CC(=O)c1sc(NC(=O)c2ccc(C)c(C)c2)nc1C	Rab9 prom act 1.8µM, SMN2 splice up 8.9µM, FLuc modulator 2.4µM, NPC1 promoter act 1.6µM
O=Nc1ccc(O)c2ncccc12	ELG1 genotoxic inconclusive (no result: KinaseGlo FLuc, SMN2 splice up)
CCC(=O)Nc1ccc(C)cc1-c1nc2ccccc2n(C(C)C(=O)Nc2ccccc2CC)c1=O (stereo not drawn)	none (no result: Rab9 prom act, KinaseGlo FLuc, SMN2 splice up, ELG1 genotoxic, NPC1 promoter act)
COc1ccc(C2CC(c3ccncc3)=NN2c2ccc(S(N)(=O)=O)cc2)cc1 (stereo not drawn)	ELG1 genotoxic 21µM (no result: Rab9 prom act, KinaseGlo FLuc, SMN2 splice up, FLuc modulator, NPC1 promoter act)
CC1=C(c2ccc(C(C)C)cc2)S(=O)(=O)NC1=NCc1ccccc1Br	none (no result: Rab9 prom act, KinaseGlo FLuc, SMN2 splice up, ELG1 genotoxic, NPC1 promoter act)
CCc1nnc(NC(=O)C2CCCN(S(=O)(=O)c3ccc(OC)cc3)C2)s1 (stereo not drawn)	FLuc modulator 19µM (no result: SMN2 splice up)
COc1cccc(-n2c(SCc3ccccc3C)nc3c([nH]c4ccccc43)c2=O)c1	none (no result: Rab9 prom act, KinaseGlo FLuc, SMN2 splice up, ELG1 genotoxic, NPC1 promoter act)
Nc1ccc2nc(-c3cccnc3)[nH]c2c1	FLuc modulator inconclusive
